Assay [1] deals with rat Catechol-O-Methyl Transferase (COMT), Comt (gene 24267) (UniProt P22734). The experiment in a line: NVS_ENZ_rCOMT: NovaScreen (NVS) Enzymatic Assay for rat Catechol-O-Methyl Transferase (COMT) (AID 2283235). An outline of the steps: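 Cell-free enzyme activity with protein extracted from rat dorsal striatum, measured by HPLC with absorbance detection. Compounds screened at 25 uM in duplicate; actives then run in concentration-response up to 50 uM, loss of signal versus DMSO.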
Chain of rat Catechol-O-Methyl Transferase (COMT), Comt (gene 24267) (P22734 whole entry, looked up): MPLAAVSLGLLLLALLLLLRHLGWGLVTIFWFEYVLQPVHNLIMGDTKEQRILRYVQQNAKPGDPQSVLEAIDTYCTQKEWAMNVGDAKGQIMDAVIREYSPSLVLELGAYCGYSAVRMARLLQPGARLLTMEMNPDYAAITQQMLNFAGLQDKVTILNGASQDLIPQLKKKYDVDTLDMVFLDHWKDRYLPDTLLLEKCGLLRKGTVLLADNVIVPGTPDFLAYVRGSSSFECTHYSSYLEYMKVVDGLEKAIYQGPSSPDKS

Assay [2] relates to bovine Angiotensin II Receptor Type 2 (AT2), gene 407157. The experiment in a line: NVS_GPCR_bAT2: NovaScreen (NVS) G Protein-Coupled Receptor Assay for bovine Angiotensin II Receptor Type 2 (AT2) (AID 2283240). The gist of the method: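 Radioligand displacement on bovine cerebellar membranes, 1 hour incubation, filter-based scintillation counting; loss of signal vs DMSO. Duplicate single-point screen at 25 uM, then concentration-response to 50 uM maximum.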

Assay [3] concerns the target bovine Dopamine Receptor (DR), Non-selective Binding, DRD1 (gene 281125) (UniProt Q95136). The experiment in a line: NVS_GPCR_bDR_NonSelective: NovaScreen (NVS) G Protein-Coupled Receptor Assay for bovine Dopamine Receptor (DR), Non-selective Binding (AID 2283241). An outline of the steps:
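Bovine striatal membranes; radioligand displacement read by filtration and scintillation counting 1 h after dosing, loss of signal vs DMSO. Screened in duplicate at 25 uM, then concentration-response for hits.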

Results filed as inconclusive are left out. Calls of active or inactive are those of the source. How the source made its calls: active means hit-call score of the fitted dose curve at least 0.9, where 1 is the maximum; inconclusive means response in the unintended direction; inactive means score below 0.9.

Chain of bovine Dopamine Receptor (DR), Non-selective Binding, DRD1 (gene 281125) (Q95136 whole entry, looked up): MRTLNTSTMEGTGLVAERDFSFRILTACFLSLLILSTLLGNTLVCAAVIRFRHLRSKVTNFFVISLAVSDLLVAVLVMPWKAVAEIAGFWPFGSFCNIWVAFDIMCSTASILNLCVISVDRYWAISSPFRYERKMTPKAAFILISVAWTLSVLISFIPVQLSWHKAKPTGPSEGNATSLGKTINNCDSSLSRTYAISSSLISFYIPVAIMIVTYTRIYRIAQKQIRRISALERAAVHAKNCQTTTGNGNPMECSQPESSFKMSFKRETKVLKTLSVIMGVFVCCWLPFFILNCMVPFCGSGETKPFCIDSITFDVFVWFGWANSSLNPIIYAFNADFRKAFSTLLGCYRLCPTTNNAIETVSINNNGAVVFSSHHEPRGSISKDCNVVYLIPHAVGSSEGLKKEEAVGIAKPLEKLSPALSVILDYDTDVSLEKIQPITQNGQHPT

Take `CC1=C(/C=C/C(C)=C/C=C/C(C)=C/CO)C(C)(C)CCC1`: the call in assay [1] was inactive.

What is called AC50 is the concentration giving half of the maximal activity seen. For the molecule `O=c1c(O)c(-c2ccc(O)c(O)c2)oc2cc(O)cc(O)c12`, the half-maximal activity concentration (AC50) in assay [1] is 12.4 µM (active).

In the case of `CCCCC(CC)COC(=O)CC(C(=O)OCC(CC)CCCC)S(=O)(=O)O` (stereo unspecified), in assay [2], the AC50 was 19.1 µM (active).

As to `COc1cc(-c2nc(NC(=O)c3cc4cc(C)cc(C)c4n3CC(=O)O)sc2CCC2CCCCC2)c(OC)cc1Cl`, the AC50 in assay [2] was 29.4 µM (active).

Regarding `NC(=O)Cn1c(=O)cc(CCN2CCN(c3nccc4sccc34)CC2)c2ccc(F)cc21`, the AC50 in assay [3] is 1.26 µM (active).

`C1CCC(SSC2CCCCC2)CC1`: the result in assay [3] was inactive.

For the origin of these results see PubChem BioAssay (EPA / NIEHS).
